Only some compounds are listed: those with a hit (about 1% of all), similar ones and a draw of the others.
TCR activator: T cell receptor activation; Potency, µM (top dose mostly 9.22 µM), inactives show at the highest dose activation of IL-2 secretion, hits mostly activators; primary human leukocytes, anti-CD3, IL-2 HTRF, 48 h; AID 504894; 330,000 tested, under 10 active; further: % of control where 0% means no effect
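Compounds are tested in HTS on primary human leukocytes co-incubated with a-CD3 beads for 48 hr. IL-2 output is measured by time-resolved FRET.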
FBPA coupling cs: coupling enzyme interference in Giardia aldolase counter-screen | activity change, negative = inhibition, % at 58.2 µM, hits read low | 290,000 compounds, 0.67% hits | coupling enzyme system counterscreen, AmpLite Red fluorescence; in the data active means activity change below about -30%; further: on the % scale 0 is the no-effect control and ±100 the full control effect
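First, compound is pin-transferred into glyceraldehyde-3-phosphate coupling-enzyme reagent at 57.5 uM final and held 10 min at RT. Next, substrate, coupling system and AmpLite Red are added. After 20 min RT, fluorescence (525/598 nm) is read.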
NPSR antagonist: blocks cAMP signaling of the human neuropeptide S receptor. 220,000 compounds, 1% hits. Potency, µM (doses to about 38.3 µM), inactives show at the top dose activity change, negative = inhibition, usual class: inhibitors. AID 1461. CHO-NPSR cells, cAMP TR-FRET, antagonist mode; further: potency means the concentration at half of the fitted maximal effect; on the % scale 0 is the no-effect control and ±100 the full control effect; nearly all actives have a fitted effect of over 50% in size
TSHR antag: antagonists of human thyroid stimulating hormone receptor; 330,000 compounds, 0.2% hits; activity change, negative = inhibition, % at 11.5 µM; TSHR-expressing cells, TSH-stimulated cAMP HTRF, 2 h; hits give low values; P16473;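 active means activity change below a set negative limit, meaning inhibition stronger than a set level, cut at about -70% in these data; inconclusive means activity change between two set negative limits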; further: on the % scale 0 is the no-effect control and ±100 the full control effect
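Read-out is FRET at 665 nm (cryptate excitation 337 nm) from a cryptate-tagged anti-cAMP antibody, competed by cell cAMP against cAMP-d2. Compounds are tested on freshly harvested TSHR cells challenged with 4nM TSH (EC80) for 2 hours at 37 deg C.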
TR SRC2 fluor cs: counter-screen for TRb-SRC2 inhibitors: fluorescence interference | TRb/SRC2 Texas Red total fluorescence interference | Potency, µM (titrated, usually from 106 µM), for inactives: at the top dose fluorescence change, negative = quenching | 280,000 compounds, 0.29% hits | AID 1479; active means well fitted curve in either direction with a large enough effect; inconclusive means small, poorly fitted or top-dose-only effect; further: potency means the concentration at half of the fitted maximal effect; on the % scale 0 is the no-effect control and ±100 the full control effect
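Human TRβ ligand-binding domain (0.6 uM) and Texas Red SRC2 peptide (20 nM) in Tris buffer with 1 uM T3 and 5% DMSO were incubated with pinned compound for 5 hr at ambient temperature. Total fluorescence was computed as S + 2P (555/632 nm).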
TRb-SRC2 inh: disrupts binding of human TR beta to SRC2. TRbeta-SRC2 peptide binding, fluorescence polarization; receptor liganded with 1 µM T3. 280,000 compounds, 0.065% hits. Potency, µM (highest dose often 106 µM), inactives show at the highest dose activity change, negative = inhibition, usual class: inhibitors. P10828;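 further: potency means the concentration at half of the fitted maximal effect; plate controls were bound peptide for no effect and peptide without receptor for full effect; nearly all actives have a fitted effect of over 50% in size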
Target sequence (P10828 whole entry, looked up): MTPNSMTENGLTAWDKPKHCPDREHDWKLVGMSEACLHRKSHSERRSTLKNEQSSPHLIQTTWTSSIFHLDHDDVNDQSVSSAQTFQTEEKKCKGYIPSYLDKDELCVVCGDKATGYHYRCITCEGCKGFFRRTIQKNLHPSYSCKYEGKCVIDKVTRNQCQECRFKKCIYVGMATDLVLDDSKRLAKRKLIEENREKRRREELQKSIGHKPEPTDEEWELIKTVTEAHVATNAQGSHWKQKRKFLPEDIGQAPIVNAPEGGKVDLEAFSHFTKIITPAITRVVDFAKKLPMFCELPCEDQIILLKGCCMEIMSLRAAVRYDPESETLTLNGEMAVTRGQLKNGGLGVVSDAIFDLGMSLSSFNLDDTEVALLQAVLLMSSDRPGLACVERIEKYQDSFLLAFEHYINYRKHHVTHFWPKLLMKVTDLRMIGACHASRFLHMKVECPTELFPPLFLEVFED
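Polarization signal, normalized between peptide-alone and full complex controls, measured compound effects on T3-liganded human TRb LBD (0.6 uM) binding 20 nM Texas Red SRC2 peptide after 5 hr.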
* marks the source's active call; other numbers are inactive results; ? = inconclusive; · = no result shown; [ ] = another dose, or the depositor's remark. Unless noted, the call rests on the fitted dose curve; in most records, active means well fitted curve in the direction sought with a large enough effect; inconclusive means small, poorly fitted or top-dose-only effect, or another doubt; inactive means no such curve, though single readings can be large; an effect the other way counts as inactive or inconclusive.

SMILES	TCR activator	FBPA coupling cs	NPSR antagonist	TSHR antag	TR SRC2 fluor cs	TRb-SRC2 inh
CCOC(=O)N1CCC(N2C(=O)c3ccccc3C2Nc2cccnc2)CC1 (configuration not stated)	-6%	-4	-14%[46.1 µM]	11	-3%	-2%
CCOc1ccccc1NC(=O)COC(=O)Cc1ccsc1	·	·	·	-8	·	·
CC(C)CNC(=O)C1CCN(c2ccc(S(=O)(=O)N3CCOCC3)cc2)CC1	-3%	4	-8%[7.67 µM]	-77*	-2%	-13%
O=c1ccn(-c2cccc(C(F)(F)F)c2)nc1-c1ccn(-c2ccccc2F)n1	-2%	-43*	-9%[46.1 µM]	-11	-2%	5%
COc1ccc(-c2csc3ncnc(Oc4cccc5ccc(C)nc45)c23)cc1	-2%[46.1 µM]	1	-9%	-37	7%	20%
CC(=O)c1ccc(NC2=C(N3CCOCC3)C(=O)c3ccccc3C2=O)cc1	0%	-30*	-28%[46.1 µM]	-14	1%	0%
CCCCC1=CC2=CC(=O)C(C)(OC(=O)CC)C(=O)C2=CN1Cc1ccc(OC)cc1 (configuration not stated)	-2%	-11	-6%	0	-2%[11.2 µM]	4%[11.2 µM]
COc1cccc(CNc2ccc(N3CCCCC3)cc2)c1OC	8%	-34*	?	2	4%	-25%
CCCCCCCCCc1ccccc1	·	·	·	·	-2%[201 µM]	7%[201 µM]
COc1ccc(-n2c(-c3ccc(Br)cc3)c[n+]3c2CCc2ccccc2-3)cc1	0%[46.1 µM]	1	15%	-16	-1%	-4%
CCn1c(=O)n(CC)c2cc(N3CCCCC3)c(NC(=O)Nc3ccccc3Cl)cc21	·	·	·	·	3%	1%
Cc1cccn2c(=O)c(C(=O)NCc3ccccc3Cl)c(O)nc12	·	·	·	·	5%	-11%
Cc1ccc(NC2=CC(=O)C(=O)c3ccccc32)cc1	4%[46.1 µM]	-56*	-12%[46.1 µM]	-6	-8%	-9%
O=Cc1ccccc1C=O	·	·	·	·	40µM*[quencher]	?
Cc1ccc(S(=O)(=O)/N=C2/NC(=O)/C(=C\c3cc(Br)cc(Br)c3O)S2)cc1	12%	·	·	-100*	·	·
CC(=O)c1ccc(NC(=O)CSc2nc(N)c3cc4c(nc3n2)CCCC4)cc1	-8%[46.1 µM]	-4	-18%	11	89µM*[quencher]	-22%
CCN1/C(=C/C=C/c2oc3ccc4ccccc4c3[n+]2CC)Oc2ccc3ccccc3c21	-3%	-5	20%	0	50µM*[fluorescent]	10µM*
CN(C)CCNC(=O)C(=O)NCC(c1cccnc1)N1CCN(c2ccccc2)CC1 (configuration not stated)	·	·	·	·	-10%	3%
Cc1ccc(C(=O)NCCNc2ncc(C(F)(F)F)cc2Cl)cc1[N+](=O)[O-]	0%	-2	·	-113*	·	·
CCC(=O)Nc1ccc(C)cc1-c1nc2ccccc2n(C(C)C(=O)Nc2ccccc2CC)c1=O (configuration not stated)	·	·	·	·	-1%	5%
COC(=O)C1=C(C)NC(C)=C(C(=O)OCCN(C)Cc2ccccc2)C1c1cccc([N+](=O)[O-])c1 (configuration not stated)	6%	-2	10µM*	-19	-9%	-2%
N#Cc1c(N2CCCC2)nc(N)c2c(N)nc(N3CCCC3)cc12	-5%	-36*	-7%[46.1 µM]	-18	-2%	?
CC(C)Oc1ccc(CNC(=O)Cn2nc(N3CCN(c4ccccc4)CC3)ccc2=O)cc1	·	·	·	·	-1%	3%
CNCc1ccccc1Sc1ccc(O)c(O)c1	-2%[46.1 µM]	-40*	-14%	-6	-5%	-7%
Cc1ccccc1NC(=S)N(CCc1c(C)[nH]c2ccc(F)cc12)Cc1cccnc1	5%	2	-57%	7	-2%	-4%
SMILES	TCR activator	FBPA coupling cs	NPSR antagonist	TSHR antag	TR SRC2 fluor cs	TRb-SRC2 inh
COc1cccc(N=Cc2ccc(O)cc2O)c1	2%	-8	-2%[46.1 µM]	17	7%	6%
CCCN(C(=O)c1cc2c(=O)oc3ccccc3c2s1)c1ccccc1C	·	·	·	·	1%	-3%
CCc1ccccc1N1CSC2=C(C#N)C(c3cc(OC)c(OC)cc3OC)CC(=O)N2C1 (configuration not stated)	-4%	-52*	-3%[46.1 µM]	4	-6%	-3%
COC(=O)[C@@H]1CC[C@H](C)[C@@H](c2ccc(C)cc2)N1C(=O)c1ccc(/C=N/O[C@@H](C)CN2CCCCc3nc(C)c(C)cc32)cc1	·	-8	10µM*	3	-3%	0%
CC(C)OCCCN1C=C2C(=O)C(C)(OC(=O)C3CCCC3)C(=O)C=C2C=C1c1ccsc1 (configuration not stated)	·	-41*	·	·	-1%[11.2 µM]	-1%[11.2 µM]
NC(=O)C1CCN(c2nc(-c3ccccc3[N+](=O)[O-])cs2)CC1	·	·	·	-1	·	·
O=C(N/N=C/c1cccc(Oc2ccccc2)c1)c1ccccc1Br	0%	-32*	?	-11	7%	5%
O=C(Nc1ccc2c(c1)CCC2)c1cc(S(=O)(=O)N2CCN(c3ccccc3)CC2)ccc1Cl	-7%	1	-19%[46.1 µM]	-10	45µM*[fluorescent]	21%
CCCNC[C@H](O)COc1ccccc1C(=O)CCc1ccccc1	·	0	?	·	-6%	-3%
O=C1c2ccccc2-c2onc3ccc(NCc4ccco4)c1c23	4%	-43*	?	-27	45µM*[fluorescent]	35µM*
COc1ccc(OC)c2c(C)cc(NCCN3CCOCC3)nc12	1%	-30*	?	-5	-5%	-2%
CCC(=O)N(C1=C(NC(C)C)C(=O)c2ccccc2C1=O)C(C)C	0%	-34*	-20%	14	0%	-6%
Fc1ccccc1-c1ccc(/C=N/Nc2nc3ccccc3[nH]2)o1	2%[46.1 µM]	-1	-30%	-1	0%[53 µM]	5%[53 µM]
Nc1ccc2c(c1)OCCOCCOCCOCCOCCO2	2%	-49*	0%	-6	0%	-4%
Cc1ccc(S(=O)(=O)Nc2ccc(-c3nc4cc(NS(=O)(=O)c5ccc(C)cc5)ccc4o3)cc2)cc1	·	-9	10µM*	?	-1%	0%
O=C(NC(Nc1ncc(S(=O)(=O)c2ccc([N+](=O)[O-])cc2)s1)(C(F)(F)F)C(F)(F)F)c1ccc(Cl)cc1	3%	3	13µM*	-40	-2%	-10%
O=C(O)c1cccc(NC2=C(n3nnc4ccccc43)C(=O)c3ccccc3C2=O)c1	-6%	-32*	-4%	8	-2%	3%
Cc1cc2c(n1-c1ccc(C(=O)NCCc3ccc(Cl)cc3)cc1)CCC(C)C2 (configuration not stated)	·	·	·	·	-23%	3%
Cn1ncc2c(N3CCN(c4ccccc4Cl)CC3)ncnc21	·	·	·	·	-6%	2%
CCOc1ccc(NC(=O)C2CCN(C(=O)N3CC(C)Oc4ccc(Cl)cc43)CC2)cc1 (configuration not stated)	·	·	·	·	100µM*[quencher]	-16%
